Consider 21 molecules from PubChem BioAssay (NCI).

Experiment [1] can be described thus: NCI Yeast Anticancer Drug Screen. Data for the rad50 strain (AID 155).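 Note: 0% = growth of vehicle-only cultures of the same strain.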 The settings on record: S. cerevisiae rad50 strain growth inhibition; at 50.0 µM; stronger effect = higher value. Summed up:
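Genetically altered yeast (DNA repair pathway); compound treatment; growth inhibition vs vehicle ctrl.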

Experiment [2] in a line: NCI Yeast Anticancer Drug Screen. Data for the mec2-1 strain (AID 157). The conditions noted are these: S. cerevisiae mec2-1 strain, at 50.0 µM, stronger effect = higher value. In outline:
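Cells of the genetically defined mec2-1 yeast strain are incubated with test compound. Inhibition of growth is calculated against vehicle-treated controls.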

Experiment [3] can be described thus: NCI Yeast Anticancer Drug Screen. Data for the sgs1 mgt1 strain (AID 161).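 Note: 0% = growth of cultures given vehicle only.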 The conditions noted are these: S. cerevisiae sgs1 mgt1 strain, at 50.0 µM, stronger effect = higher value. Summed up:
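Read-out: growth inhibition vs vehicle controls. Cells: mutant yeast strain deficient in DNA damage repair.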

The nature of experiment [4]: NCI Yeast Anticancer Drug Screen. Data for the cln2 rad14 strain (AID 165).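 Note: 0% = growth equal to vehicle treated cultures.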 The conditions noted are these: S. cerevisiae cln2 rad14 strain, at 50.0 µM, stronger effect = higher value. In outline: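 The screen exposed genetically defined yeast (cln2 rad14) to test compounds and scored growth inhibition relative to vehicle-treated controls.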
A short description of experiment [5]: NCI Yeast Anticancer Drug Screen. Data for the bub3 strain (AID 167). The conditions noted are these: S. cerevisiae bub3 mutant strain, at 50.0 µM, stronger effect = higher value. In outline:
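Yeast carrying a defined mutation is treated with each compound, and growth is compared with that of vehicle-exposed cells to give inhibition.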

Experiment [6] can be described thus: NCI Yeast Anticancer Drug Screen. Data for the mlh1 rad18 strain (AID 175). The conditions noted are these: S. cerevisiae mlh1 rad18 strain growth inhibition; at 50.0 µM; stronger effect = higher value. In outline:
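Compound-treated yeast growth, normalised to vehicle controls. Strain bears defined DNA repair mutations.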

Compounds without any hit were thinned out: in the full panel of roughly 79,000, 15% have a hit. Unmarked numbers belong to inactive results. Calls of active or inactive are those of the source. Cut-off read from the data, not from the text of the source: active = growth inhibition above about 70%; inactive = the rest.

On to `Cc1cc(C(=O)NN)no1`, for which the growth inhibition in experiment [1] is -4.75%; in experiment [2] it was -4.4%; in experiment [3], -3.9%; in experiment [4], -10.4%; in experiment [5] it was -7.15%; in experiment [6], -8.15%.
As to `CC1=C(C(=O)O)CCCO1`, the growth inhibition was -7.6% in experiment [1]; 7.75% in experiment [2]; 10.2% in experiment [3]; -3% in experiment [4]; -3.75% in experiment [5]; 25.7% in experiment [6].
Turning to `O=C(CBr)c1ccc(S(=O)(=O)c2ccccc2)cc1`, the growth inhibition was 67.3% in experiment [1]; 92.7% (active) in experiment [2]; 85% (active) in experiment [3]; 27.9% in experiment [4]; 72.2% (active) in experiment [5]; 78.3% (active) in experiment [6].
Regarding `CCNS(=O)(=O)c1ccccc1`, the growth inhibition is -8.55% in experiment [1]; -29.2% in experiment [2]; -2.7% in experiment [3]; 5.9% in experiment [4]; -1.95% in experiment [5]; 14.7% in experiment [6].
As for `COc1nc(SC)nc2c1cnn2C1OC(C(O)CO)C(OC)C1O` (stereo unspecified), the growth inhibition in experiment [1] is 4.85%; in experiment [2], -1.7%; in experiment [3], 3.35%; in experiment [4], 9.95%; in experiment [5], -4.6%; in experiment [6] it was 16.3%.
As to `CCN(C(=O)NC(C)(C)C)c1cccc(C)c1`, the growth inhibition in experiment [1] is 3.15%; in experiment [2], -1.9%; in experiment [3] it was 0.35%; in experiment [4], -19.6%; in experiment [5], -0.3%; in experiment [6], 5.8%.
As to `Clc1ccc(/C=C/c2nc3ccccc3s2)cc1Cl`, the growth inhibition is -13.8% in experiment [1]; -23.6% in experiment [2]; 3.1% in experiment [3]; 9.95% in experiment [4]; 27.2% in experiment [5]; -16.2% in experiment [6].
As for `Nc1ccn(CCC(COCc2ccccc2)COCc2ccccc2)c(=O)n1`, the growth inhibition was 35.8% in experiment [1]; -13.4% in experiment [2]; 0.75% in experiment [3]; -5.6% in experiment [4]; -5.45% in experiment [5]; 5.75% in experiment [6].
Regarding `COc1nc(SC)nc2[nH]ccc12`, the growth inhibition in experiment [1] was -1%; in experiment [2] it was 9.75%; in experiment [3], -4.2%; in experiment [4], -6.6%; in experiment [5], -6.35%; in experiment [6] it was -9.1%.
With `COc1c(Cl)cc([N+](=O)[O-])cc1Cl`, the growth inhibition in experiment [1] was -3.5%; in experiment [2], 0.15%; in experiment [3], 3.1%; in experiment [4], -34.7%; in experiment [5] it was -18.5%; in experiment [6], -12.4%.
Consider `CC1(C)CSC(C)(C)C(=O)N1`, for which the growth inhibition in experiment [1] is 4.9%; in experiment [2] it was -1.95%; in experiment [3], -3.6%; in experiment [4], -6.85%; in experiment [5] it was -2.2%; in experiment [6], -1.1%.
For `COC1=C(OC)C(=O)C(COC2CCCCO2)=CC1=O` (stereo unspecified), the growth inhibition in experiment [1] is -4.9%; in experiment [2], -1.45%; in experiment [3], 8.75%; in experiment [4] it was 87.5% (active); in experiment [5], 10.6%; in experiment [6] it was -6.65%.
With `C=CC(=O)OCCC#N`, the growth inhibition in experiment [1] was 9%; in experiment [2], 18.8%; in experiment [3] it was 1.3%; in experiment [4], 2.8%; in experiment [5], 15.1%; in experiment [6] it was 5.45%.
On to `COC(=O)c1nc(N)nc(C(=O)OC)c1C(=O)c1ccc([N+](=O)[O-])cc1`, for which the growth inhibition was -20.9% in experiment [1]; -23.6% in experiment [2]; -37% in experiment [3]; -22% in experiment [4]; -44.8% in experiment [5]; -41% in experiment [6].
Consider `Cc1cccc(NC(=O)Nc2cccc(C)c2)c1`, for which the growth inhibition in experiment [1] is -3.75%; in experiment [2], -2.95%; in experiment [3], -2%; in experiment [4] it was -25.9%; in experiment [5], -22.1%; in experiment [6], -18.2%.
Take `CCOC(=O)Nc1cc(Nc2ccc(Cl)cc2)c2nc(-c3ccc(Cl)cc3)c(-c3ccc(Cl)cc3)nc2n1`: the growth inhibition in experiment [1] was 44.7%; in experiment [2], -0.9%; in experiment [3], 36.1%; in experiment [4] it was 20.9%; in experiment [5], -0.75%; in experiment [6], 8.8%.
In the case of `Cc1nc(-c2cccnc2)sc1C(=O)/C=C/c1cccc([N+](=O)[O-])c1`, the growth inhibition is 27.1% in experiment [1]; 10.6% in experiment [2]; 23.9% in experiment [3]; 32.2% in experiment [4]; 5.6% in experiment [5]; 38.9% in experiment [6].
On to `CC1=NN(c2cc(S(=O)(=O)O)ccc2Cl)C(=O)C1N=Nc1ccccc1` (stereo unspecified), for which the growth inhibition is -23.3% in experiment [1]; -26.2% in experiment [2]; -30.1% in experiment [3]; 12.3% in experiment [4]; -20.6% in experiment [5]; -24.8% in experiment [6].
`O=C(O)c1ccc(N2CCOCC2)cc1`: the growth inhibition in experiment [1] is -20%; in experiment [2], -13.5%; in experiment [3], -15.4%; in experiment [4], -15.6%; in experiment [5], -9.3%; in experiment [6], 6.6%.
Regarding `CN(C)CCNC(=O)Cn1cc([N+](=O)[O-])c(=O)c2ccccc21`, the growth inhibition in experiment [1] is -12.9%; in experiment [2] it was -13.1%; in experiment [3], -8.8%; in experiment [4], 18.9%; in experiment [5] it was -7.2%; in experiment [6] it was -31.1%.
Consider `O=C1NC(=O)C(=Cc2cc3c(cc2Br)OCO3)C(=O)N1`, for which the growth inhibition in experiment [1] was 32%; in experiment [2], 30.9%; in experiment [3] it was 40.7%; in experiment [4], 7%; in experiment [5], 41.9%; in experiment [6], 25.9%.
